# Rows were chosen to be rich in hits. Some 3.5% of all compounds tested hit in one or more screens of this group.
# GPR151 ag = activators of human GPR151; PathHunter beta-arrestin GPR151 cells, luminescence; activation, % at 11.2 µM; 650,000 tested, 1% active; AID 1508602; in the data active = activation above about 4.9%;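 note: 0% = median of compound wells and 100% = cells with positive control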
# MITF inh = blocks human microphthalmia-associated transcription factor; O75030; AlphaScreen MITF homodimerization, bead proximity signal; inhibition, % at 2.6 µM; 650,000 tested, 0.91% active; in the data active = inhibition above about 50%;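 note: 0% = vehicle wells with protein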
# Target sequence (O75030 whole entry, looked up): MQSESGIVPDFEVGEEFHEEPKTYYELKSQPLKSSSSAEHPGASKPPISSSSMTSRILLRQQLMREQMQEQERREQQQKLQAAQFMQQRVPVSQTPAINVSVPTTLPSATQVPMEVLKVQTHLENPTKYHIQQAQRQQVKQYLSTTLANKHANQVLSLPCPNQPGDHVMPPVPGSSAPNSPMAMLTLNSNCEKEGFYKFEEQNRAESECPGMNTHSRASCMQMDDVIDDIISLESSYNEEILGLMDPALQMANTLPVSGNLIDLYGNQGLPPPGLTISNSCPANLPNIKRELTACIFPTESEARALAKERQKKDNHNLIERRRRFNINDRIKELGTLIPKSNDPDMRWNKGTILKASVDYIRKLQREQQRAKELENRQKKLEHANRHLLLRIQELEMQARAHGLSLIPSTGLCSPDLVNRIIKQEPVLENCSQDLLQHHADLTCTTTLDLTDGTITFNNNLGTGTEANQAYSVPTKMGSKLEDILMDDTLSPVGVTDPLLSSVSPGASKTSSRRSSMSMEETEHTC
# FBW7 activator = human FBW7 E3 ligase activation, primary screen; normalized activity (activation), % at 26.1 µM; AlphaScreen FBW7–phospho-cyclin E peptide binding, activator screen; Q969H0; 650,000 tested, 0.13% active; in the data active = normalized activity above about 1.9%;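 note: purified mutant Fbw7 with reduced substrate affinity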
# TEAD-YAP block = TEAD-YAP interaction inhibition | 640,000 tested, 1.4% active | HEK-TIYL cells, TEAD-Gal4/YAP UAS-luciferase luminescence | inhibition, % at 9.12 µM; in the data active = inhibition above about 32%;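 note: 0% = median of test compound wells and 100% = reference inhibitor wells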
# An asterisk follows results filed as active.
SMILES,GPR151 ag,MITF inh,FBW7 activator,TEAD-YAP block
Cc1ccc(CNc2ncnc3c2c(-c2ccccc2)cn3-c2ccc(C)cc2)cc1,3,3,0,-3
CCN(CC)S(=O)(=O)c1cccc(C(=O)Nc2nc(COc3ccccc3)cs2)c1,1,2,0,32*
CC(C)NC(=O)c1cc(-c2ccc(Br)cc2)on1,-1,13,1,-57
CCOC(=O)C1=C(C)N(C)C(SC)=NC1c1ccccc1 (stereo not drawn),0,4,0,-3
COc1ccc(/C=C(\NC(=O)c2ccccc2Cl)C(=O)NC2CCS(=O)(=O)C2)cc1 (stereo not drawn),2,9,0,2
Cc1ccccc1Cn1cnc2sc3c(c2c1=O)CCCC3,0,3,0,51*
CCOc1ccc(CCNC(=O)c2cccc3c2SCCC3=O)cc1,1,10,0,6
NC(=O)c1nn(-c2ccccc2)nc1/C=C\C(=O)O,-1,20,1,-8
Oc1ccc(C=Nc2ccccc2)c(O)c1O,5,85*,0,0
C=CCOc1ccc(/C=C2/C(=O)N(c3cccc(Br)c3)N=C2C)cc1OC,-1,2,0,1
CCc1ccc(CN2CCC(C(=O)NCc3ccco3)CC2)cc1,-1,48,1,9
COc1ccc(S(=O)(=O)N2CCSC2c2cc(OC)c(OC)cc2OC)cc1 (stereo not drawn),0,-3,0,43*
COc1ccc(Br)cc1C1C=C(c2cccs2)Nc2nnnn21 (stereo not drawn),0,17,0,42*
Cc1cccc(NC(=O)C2CCN(S(=O)(=O)c3ccc4[nH]c(=O)ccc4c3)CC2)c1C,0,3,0,-3
CN(CC(=O)Nc1cccc(F)c1)CC(=O)Nc1ccc2c(c1)OC(F)(F)O2,-2,-7,1,14
CCC(CC)CN1CCC2(CC1)c1ccccc1[C@@H](NC(=O)CSC)[C@@H]2OC,-1,-7,0,6
Cn1cc(C(=O)N2CCN(c3ccccc3Cl)CC2)c2ccccc2c1=O,0,8,0,43*
COc1cc(COc2ccc3ccc(=O)oc3c2)cc(OC)c1OC,-1,0,0,4
Oc1c(C(Nc2ccccn2)c2ccccc2F)ccc2cccnc12 (stereo not drawn),-1,16,-1,84*
COc1cc(COc2ccc3c(C)cc(=O)oc3c2)cc(OC)c1OC,2,-8,0,56*
COc1ccc(Cl)cc1NC(=O)Cn1nc2n(C)c3ccccc3n2c(=O)c1=O,0,-1,0,4
CC1=C(C(=O)OC2CCCCC2)C(c2ccc(F)cc2)C2=C(CC(c3ccccc3)CC2=O)N1 (stereo not drawn),0,14,1.9*,9
O=S(=O)(O)c1cc(I)c(O)c2ncccc12,0,123*,0,0
NCCCOc1ncccc1C(=O)Nc1ccc2[nH]ncc2c1,0,7,0,9
CCOCCCNc1c(-c2ccccc2)nc2ccc(Br)cn12,1,-3,0,-39
SMILES,GPR151 ag,MITF inh,FBW7 activator,TEAD-YAP block
Cc1ccc2nc(-c3ccc(Br)c(N)c3)oc2c1,-2,20,1,70*
Nc1cccc(-c2cc(NCc3cccc(C(F)(F)F)c3)nc(N)n2)c1,1,-11,0,44*
COc1ccc(NS(=O)(=O)c2cc(C(=O)O)c(Cl)cc2Cl)cc1,-2,8,1,-2
COC(=O)c1ccc(/C=N\NC(=O)CNc2ccc(C)cc2)cc1,1,1,0,-2
c1ccc(-c2nc(NC3CC3)c3ncn(C4CCCCC4)c3n2)cc1,2,0,0,10
Cn1nc(-c2ccc(Cl)cc2)nc2c(=O)n(C)c(=O)nc1-2,-8,14,0,-48
CCOC(=O)c1[nH]c(C)c(C(=O)OCC(=O)Nc2sccc2C(N)=O)c1C,2,-6,0,32*
NC(=O)c1ccsc1NC(=O)c1ccc2c(c1)CCCC2,-10,6,0,58*
O=C(c1ccc(Cl)cc1)N1CCN(c2ccc3nncn3n2)CC1,0,-4,0,-3
CC(C)(C)C1CCc2c(sc(NC(=O)c3ccccc3)c2C(=O)O)C1 (stereo not drawn),1,9,0,91*
CC[n+]1ccc(/C=C/c2cccc(OC)c2OC)cc1,0,2,0,34*
Cc1ccnc(NC(c2ccc(F)cc2)c2ccc3cccnc3c2O)c1 (stereo not drawn),-1,17,-2,73*
O=C(Nc1cnc2ccccc2c1)c1ccccc1Cl,-6,-15,0,78*
COc1cccc(OCC(=O)Nc2nccs2)c1,-5,0,0,37*
O=C(N/N=C/c1ccccc1Cl)c1cncc(Br)c1,-2,-3,0,-4
COc1cccc(CC2(CO)CCN(C(=O)Cn3cnnn3)CC2)c1,-2,11,0,4
Cc1ccc(N=Cc2nc(-c3ccccc3Br)oc2O)c(Br)c1,2,-3,0,-2
OC1CCN(c2cc(-c3ccccc3F)nc(-c3ccncc3)n2)CC1,1,7,0,1
COc1ccc(-n2nnnc2C2(Nc3cccc(Cl)c3)CCCCC2)cc1,1,-5,0,48*
CN1CCN(Cc2cc(CSc3ccccc3)c3cccnc3c2O)CC1,0,65*,-2,81*
Cc1nc(-c2ccc(C(=O)Nc3ccc(O)cc3)cc2)cs1,-1,-4,0,91*
O=C(N/N=C/c1ccc(O)cc1O)c1ccc2c(c1)OCCO2,1,18,0,61*
CC(NC(=O)C1CCN(Cc2ccccc2O)CC1)c1ccccc1 (stereo not drawn),2,19,0,2
c1ccc(CCNc2ccc3ncc(-c4ccc5c(c4)OCO5)n3n2)nc1,0,-9,0,48*
COCCN1CCN(Cc2nc(Nc3ccccc3)c3ccccc3n2)CC1,-1,0,0,-5
SMILES,GPR151 ag,MITF inh,FBW7 activator,TEAD-YAP block
CC(=O)NC(c1cccc(Cl)c1)c1cc(Cl)c2cccnc2c1O (stereo not drawn),0,19,-1,36*
Cc1oc(-c2ccc(Cl)cc2)nc1CSCC(=O)NC1CC1,1,3,-1,-1
COc1ccccc1NC(=S)NCC(C)(C)CN(C)C,1,13,0,0
COC(=O)c1ccc(CSc2nc3ccncc3[nH]2)cc1,-3,4,0,92*
Cc1onc(-c2ccccc2)c1C1=N/C(=C\c2cccc(Br)c2)C(=O)O1,-1,9,2.2*,1
CCOc1cccc2cc(C(=O)NC(C)=O)c(=Nc3ccc(C)cc3)oc12,0,3,0,-5
